In PubChem BioAssay (EPA / NIEHS):
Results filed as inconclusive are left out. Active and inactive are the calls of the source. Rule for the calls, unless noted: active = hit-call score of the fitted dose curve at least 0.9, where 1 is the maximum; inconclusive = response in the unintended direction; inactive = score below 0.9.

Legend:
[1] = CEETOX_H295R_11DCORT: CeeTox H295R High-throughput Steroidogenesis Assay for 11-Deoxycortisol (11DCORT) (AID 2283432; active = hit-call score of the fitted dose curve at least 0.9, where 1 is the maximum; inactive = score below 0.9;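 for AC50: 11-deoxycortisol secreted into the medium measured by LC-MS/MS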); details: actives raise or lower the signal
How it was run: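 Adrenal carcinoma line H295R, run per OECD 456 with minor changes, was forskolin-stimulated (10 uM, 48 h) before a 48 h chemical exposure at 0.1% DMSO. Secreted 11-deoxycortisol was quantified by HPLC-MS/MS.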

[2] = CEETOX_H295R_OHPREG: CeeTox H295R High-throughput Steroidogenesis Assay for OH-Pregnenolone (OHPREG) (AID 2283434; active = hit-call score of the fitted dose curve at least 0.9, where 1 is the maximum; inactive = score below 0.9); details: actives raise or lower the signal
How it was run: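 Secreted 17alpha-hydroxypregnenolone measured by HPLC-MS/MS after liquid-liquid extraction. Human adrenal H295R cells received 48 h forskolin (10 uM) stimulation before 48 h chemical exposure at 0.1% final DMSO; MTT viability in same wells; bidirectional fit against DMSO.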

[3] = CEETOX_H295R_OHPROG: CeeTox H295R High-throughput Steroidogenesis Assay for OH-Progesterone (OHPROG) (AID 2283435; active = hit-call score of the fitted dose curve at least 0.9, where 1 is the maximum; inactive = score below 0.9;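 for AC50: 17alpha-hydroxyprogesterone secreted into medium measured by HPLC-MS/MS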); details: actives raise or lower the signal
How it was run: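 Steps: seed H295R cells and adhere overnight; stimulate with 10 uM forskolin for 48 h; replace with chemical-containing medium (0.1% DMSO) for 48 h; extract medium with MTBE; quantify 17alpha-hydroxyprogesterone by reverse-phase C18 HPLC-MS/MS against a 7-point curve.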

[4] = CEETOX_H295R_ANDR: CeeTox H295R High-throughput Steroidogenesis Assay for Androstenedione (ANDR) (AID 2283436; active = hit-call score of the fitted dose curve at least 0.9, where 1 is the maximum; inactive = score below 0.9); details: actives raise or lower the signal
How it was run: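 Medium from 48 h chemical-treated H295R adrenal cells was extracted with MTBE and androstenedione measured by LC-MS/MS. Activity was fit in both directions relative to DMSO. Cytotoxic concentrations were re-tested after dilution until MTT viability reached ≥70%.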

[5] = CEETOX_H295R_CORTIC: CeeTox H295R High-throughput Steroidogenesis Assay for Corticosterone (CORTIC) (AID 2283437; active = hit-call score of the fitted dose curve at least 0.9, where 1 is the maximum; inactive = score below 0.9); details: actives raise or lower the signal
How it was run: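 Medium corticosterone was quantified by tandem mass spectrometry following 48 hours of chemical exposure (0.1% DMSO) in human H295R cells previously stimulated 48 hours with 10 uM forskolin. Viability checked by MTT; chemicals diluted and retested when viability fell below 70%.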

[6] = target: Peroxisome proliferator-activated receptor gamma (Homo sapiens) (UniProt P37231); assay: OT_PPARg_PPARgSRC1_0480: Odyssey Thera (OT) 8-hour Protein-Complementation Assay for Peroxisome Proliferator-activated Receptor Gamma / SRC-1 Co-activator (AID 2283387);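 note: nuclear to cytoplasmic split Venus YFP fluorescence ratio reporting PPARg SRC-1 interaction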
How it was run: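 Protein-fragment complementation in HEK293T: Venus YFP halves (residues 1-158, 159-239, mutated to IFP1/IFP2) fused to PPARg/SRC-1. 8 h exposure; N/C ratio at 488 nm; DMSO negative control.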

[7] = target: Peroxisome proliferator-activated receptor gamma (Homo sapiens) (UniProt P37231); assay: OT_PPARg_PPARgSRC1_1440: Odyssey Thera (OT) 24-hour Protein-Complementation Assay for Peroxisome Proliferator-activated Receptor Gamma/ SRC-1 Co-activator (AID 2283388);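 note: nuclear to cytoplasmic ratio of reconstituted Venus YFP fluorescence in fixed imaged cells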
How it was run: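 Transient HEK293T, YFP fragments 1-158/159-239 (mutant IFP1/IFP2) fused to PPARg/SRC-1; 24 h dosing; fix 4% formaldehyde, Draq5; Opera imaging 488/635 nm; N/C ratio, gain vs DMSO.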

[8] = target: Retinoic acid receptor RXR-alpha (Homo sapiens) (UniProt P19793); assay: OT_NURR1_NURR1RXRa_1440: Odyssey Thera (OT) 24-hour HEK293T Protein Complementation Assay for Nurr1/retinoid X receptor (RXR) (AID 2283386)
How it was run: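 Steps: fragment-tagged Nurr1 and RXRα expressed in HEK293T; compounds added; after 24 h, complemented reporter quantified by fluorescence intensity; signal increase over DMSO fitted as the single endpoint.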

[9] = target: Retinoic acid receptor RXR-alpha (Homo sapiens) (UniProt P19793); assay: OT_NURR1_NURR1RXRa_0480: Odyssey Thera (OT) 8-hour HEK293T Protein Complementation Assay for Nurr1/retinoid X receptor (RXR) (AID 2283385)
How it was run: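 Interaction of bait and prey reconstitutes a functional reporter, whose fluorescence was measured in HEK293T cells dosed with compound for 8 hours. Signal gain relative to DMSO defined the single endpoint.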

Sequence of Peroxisome proliferator-activated receptor gamma (Homo sapiens) (P37231 whole entry, looked up, the tested form may be a part): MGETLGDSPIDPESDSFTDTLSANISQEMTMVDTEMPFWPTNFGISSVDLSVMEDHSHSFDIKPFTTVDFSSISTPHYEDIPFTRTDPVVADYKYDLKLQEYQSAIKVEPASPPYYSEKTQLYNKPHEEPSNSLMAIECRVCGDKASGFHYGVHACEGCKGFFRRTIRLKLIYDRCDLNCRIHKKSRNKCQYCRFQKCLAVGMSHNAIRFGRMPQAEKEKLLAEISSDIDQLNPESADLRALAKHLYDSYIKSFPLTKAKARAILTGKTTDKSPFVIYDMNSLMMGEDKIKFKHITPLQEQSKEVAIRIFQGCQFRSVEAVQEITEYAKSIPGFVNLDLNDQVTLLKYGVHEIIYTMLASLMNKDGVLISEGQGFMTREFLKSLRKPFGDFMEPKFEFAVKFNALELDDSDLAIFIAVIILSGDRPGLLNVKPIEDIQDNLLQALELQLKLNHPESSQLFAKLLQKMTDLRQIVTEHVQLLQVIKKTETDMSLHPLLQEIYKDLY
Sequence of Retinoic acid receptor RXR-alpha (Homo sapiens) (P19793 whole entry, looked up, the tested form may be a part): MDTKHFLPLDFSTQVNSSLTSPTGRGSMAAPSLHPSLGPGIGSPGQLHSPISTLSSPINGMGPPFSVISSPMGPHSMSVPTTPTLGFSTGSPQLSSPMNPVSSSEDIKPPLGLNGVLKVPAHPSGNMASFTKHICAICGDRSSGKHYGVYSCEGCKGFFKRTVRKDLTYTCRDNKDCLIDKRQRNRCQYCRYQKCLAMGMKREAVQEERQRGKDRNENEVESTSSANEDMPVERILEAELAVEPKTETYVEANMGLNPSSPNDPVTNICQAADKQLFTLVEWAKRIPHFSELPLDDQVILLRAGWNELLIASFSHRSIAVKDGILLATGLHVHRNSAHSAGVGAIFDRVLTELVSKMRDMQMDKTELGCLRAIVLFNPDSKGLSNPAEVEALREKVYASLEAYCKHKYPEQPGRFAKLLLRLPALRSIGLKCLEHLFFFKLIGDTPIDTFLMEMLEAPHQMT

Q: Which outcome [1] does the source give for `CCCCCc1ccc(O)cc1` here?
A: inactive

Q: And the outcome [2]?
A: inactive

Q: And the outcome [3]?
A: inactive

Q: What about the AC50 [4] of the same molecule?
A: 50000 nM (active)

Q: And the AC50 [5]?
A: 21900 nM (active)

Q: For `CCCCc1ccc2ccccc2c1S(=O)(=O)O`, which outcome [6] is on record?
A: inactive

Q: What about the outcome [7] of the same molecule?
A: inactive

Q: With `NC(=NCCCCCCN=C(N)/N=C(\N)Nc1ccc(Cl)cc1)/N=C(\N)Nc1ccc(Cl)cc1` as the molecule, how does the outcome [6] read?
A: inactive

Q: And the outcome [7]?
A: inactive

Q: With `CC(C)CCOCCC(C)C` as the molecule, how does the outcome [1] read?
A: inactive

Q: What about the outcome [2] of the same molecule?
A: inactive

Q: What about the outcome [3] of the same molecule?
A: inactive

Q: What about the outcome [4] of the same molecule?
A: inactive

Q: And the outcome [5]?
A: inactive

Q: For `CC(C)[C@@H]1CC[C@@H](C)C[C@H]1O`, which outcome [8] is on record?
A: inactive

Q: And the outcome [6]?
A: inactive

Q: What about the outcome [7] of the same molecule?
A: inactive

Q: Which outcome [8] does the source give for `CC(O)COc1ccccc1` (stereo unspecified) here?
A: inactive

Q: What about the outcome [6] of the same molecule?
A: inactive

Q: And the outcome [7]?
A: inactive

Q: What does the source list for `CC(C)(c1ccc(Oc2ccc(N)cc2)cc1)c1ccc(Oc2ccc(N)cc2)cc1`?
A: AC50 [1]: 249 nM (active); AC50 [2]: 36.1 nM (active); AC50 [3]: 235 nM (active); AC50 [4]: 234 nM (active); AC50 [5]: 229 nM (active)

Q: For `Cc1cc(Cc2cc(C)cc(C(C)(C)C)c2O)c(O)c(C(C)(C)C)c1`, which outcome [7] is on record?
A: inactive

Q: With `COc1cccc(O)c1` as the molecule, how does the outcome [1] read?
A: inactive

Q: What about the outcome [2] of the same molecule?
A: inactive

Q: And the outcome [3]?
A: inactive

Q: And the outcome [5]?
A: inactive

Q: Which outcome [8] does the source give for `NCCN` here?
A: inactive

Q: And the outcome [6]?
A: inactive

Q: What about the outcome [7] of the same molecule?
A: inactive

Q: Which outcome [8] does the source give for `CCCCC(CC)C(=O)O` (stereo unspecified) here?
A: inactive

Q: What about the outcome [6] of the same molecule?
A: inactive

Q: What about the outcome [7] of the same molecule?
A: inactive

Q: What does the source list for `CCc1ccccc1O`?
A: outcome [6]: inactive; outcome [7]: inactive

Q: For `CC(=O)Nc1ccc(O)cc1`, which outcome [8] is on record?
A: inactive

Q: And the outcome [6]?
A: inactive

Q: And the outcome [7]?
A: inactive

Q: For `CC(C)(C)c1ccc(O)c(O)c1`, which outcome [1] is on record?
A: inactive

Q: And the outcome [2]?
A: inactive

Q: What about the outcome [3] of the same molecule?
A: inactive

Q: And the outcome [5]?
A: inactive

Q: For `O=C(O)C(=O)O`, which outcome [6] is on record?
A: inactive

Q: What about the outcome [7] of the same molecule?
A: inactive

Q: For `O=C(NCc1ncc(C(F)(F)F)cc1Cl)c1c(Cl)cccc1Cl`, which outcome [1] is on record?
A: inactive

Q: What about the outcome [2] of the same molecule?
A: inactive

Q: What about the AC50 [3] of the same molecule?
A: 7420 nM (active)

Q: And the outcome [4]?
A: inactive

Q: And the outcome [5]?
A: inactive

Q: What does the source list for `O=C1NS(=O)(=O)c2ccccc21`?
A: outcome [9]: inactive; outcome [8]: inactive; outcome [6]: inactive; outcome [7]: inactive
